Calls of active or inactive are those of the source. No stated cut-off is given here; in the data, active means remaining activity below about 50%; inactive means the rest.
Target: Phospholipase D2 (Homo sapiens) (UniProt O14939)
Experiment: cellular phospholipase D2 activity inhibition – cell-based, HEK293, single concentration (AID 602143);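 further: tested at 200 nM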
Conditions: HEK293 cellular PLD2 activity, percent of control; stronger effect = lower value

Phospholipase D2 (Homo sapiens), sequence (O14939 whole entry, looked up): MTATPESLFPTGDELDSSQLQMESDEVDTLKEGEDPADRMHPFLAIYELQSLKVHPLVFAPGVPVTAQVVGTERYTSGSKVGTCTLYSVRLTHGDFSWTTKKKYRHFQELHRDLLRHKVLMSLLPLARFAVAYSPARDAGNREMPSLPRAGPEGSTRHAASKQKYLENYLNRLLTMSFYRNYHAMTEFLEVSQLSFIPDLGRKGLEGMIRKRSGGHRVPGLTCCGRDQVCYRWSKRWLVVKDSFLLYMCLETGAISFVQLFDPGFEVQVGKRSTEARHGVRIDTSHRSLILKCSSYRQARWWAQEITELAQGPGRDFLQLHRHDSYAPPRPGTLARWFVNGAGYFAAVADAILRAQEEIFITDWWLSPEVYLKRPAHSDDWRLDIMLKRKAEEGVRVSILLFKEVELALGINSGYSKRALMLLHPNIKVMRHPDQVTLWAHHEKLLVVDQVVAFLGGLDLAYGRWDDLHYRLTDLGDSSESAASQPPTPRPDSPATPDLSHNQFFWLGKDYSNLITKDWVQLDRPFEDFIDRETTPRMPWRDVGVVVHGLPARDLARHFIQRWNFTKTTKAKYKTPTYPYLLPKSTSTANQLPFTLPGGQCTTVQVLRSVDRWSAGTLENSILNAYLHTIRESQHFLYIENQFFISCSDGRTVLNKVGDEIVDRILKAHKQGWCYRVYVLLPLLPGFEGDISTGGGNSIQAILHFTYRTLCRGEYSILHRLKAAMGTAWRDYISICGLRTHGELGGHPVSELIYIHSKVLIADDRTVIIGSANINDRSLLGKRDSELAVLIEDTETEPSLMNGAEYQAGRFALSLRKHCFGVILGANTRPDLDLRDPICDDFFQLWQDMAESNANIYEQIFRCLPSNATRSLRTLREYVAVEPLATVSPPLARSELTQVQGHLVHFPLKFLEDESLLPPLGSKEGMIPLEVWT
Phospholipase D2 (Homo sapiens), sequence (O14939 whole entry, looked up): as above

| Compound | remaining activity |
| --- | --- |
| C[C@H](CN1CCC(n2c(=O)[nH]c3cc(Cl)ccc32)CC1)NC(=O)c1cc2ccccc2[nH]1 | 25% (active) |
| Nc1ccc(C(=O)NCCN2CCC(n3c(=O)[nH]c4ccccc43)CC2)cc1OC(F)(F)F | 76.5% (inactive) |
| CC(C)[C@@H](CN1CCC(n2c(=O)[nH]c3ccccc32)CC1)NC(=O)c1ccc2ccccc2c1 | 73.3% (inactive) |
| O=C(NCCN1CCC(n2c(=O)[nH]c3ccccc32)CC1)Nc1cccc(OC(F)(F)F)c1 | 111% (inactive) |
| O=C(NCCN1CCC2(CC1)CNCc1ccccc12)c1cnc2ccccc2c1 | 97.1% (inactive) |
| O=C(NCCN1CCC(n2c(=O)[nH]c3ccccc32)CC1)C1CCCCCC1 | 104% (inactive) |
| C[C@@H](CN1CC=C(n2c(=O)[nH]c3ccccc32)CC1)NC(=O)c1ccc2ccccc2c1 | 15.3% (active) |
| O=C(NCCN1CC=C(n2c(=O)[nH]c3ccccc32)CC1)[C@H]1C[C@@H]1c1ccccc1 | 114% (inactive) |
| C[C@@H](CN1CCC2(CC1)CCN(C)C2=O)NC(=O)c1ccc2ccccc2c1 | 135% (inactive) |
| O=C(NCCN1CCC(n2nnc3ccccc32)CC1)c1ccc2ccccc2c1 | 0.808% (active) |
| NC1(CN2CCC(n3c(=O)[nH]c4ccccc43)CC2)CCCC1 (tested in a mixture with another compound) | 66.9% (inactive) |
| C[C@H](CN1CCC(n2nnc3ccccc32)CC1)NC(=O)c1ccc2ccccc2c1 | 48.2% (active) |
| O=C(NCCN1CCC(n2c(=O)[nH]c3ccc(F)cc32)CC1)c1ccc(C(F)(F)F)cc1 | 61.8% (inactive) |
